In all, about 33,000 sequences were measured (“E-score (-0.5 to 0.5)”: median about -0.021, highest 2% from about 0.32 on). The entries come from a sample that favours the highest values as a whole.
Each sequence was assayed against T1, Zap1 (UniProt P47043) (assay: PBM E-score (8-mer binding enrichment) (E-score (-0.5 to 0.5)); higher = stronger / more preferred TF binding). Details: protein concentration: 200 nM; construct: GST-full length.
T1 sequence: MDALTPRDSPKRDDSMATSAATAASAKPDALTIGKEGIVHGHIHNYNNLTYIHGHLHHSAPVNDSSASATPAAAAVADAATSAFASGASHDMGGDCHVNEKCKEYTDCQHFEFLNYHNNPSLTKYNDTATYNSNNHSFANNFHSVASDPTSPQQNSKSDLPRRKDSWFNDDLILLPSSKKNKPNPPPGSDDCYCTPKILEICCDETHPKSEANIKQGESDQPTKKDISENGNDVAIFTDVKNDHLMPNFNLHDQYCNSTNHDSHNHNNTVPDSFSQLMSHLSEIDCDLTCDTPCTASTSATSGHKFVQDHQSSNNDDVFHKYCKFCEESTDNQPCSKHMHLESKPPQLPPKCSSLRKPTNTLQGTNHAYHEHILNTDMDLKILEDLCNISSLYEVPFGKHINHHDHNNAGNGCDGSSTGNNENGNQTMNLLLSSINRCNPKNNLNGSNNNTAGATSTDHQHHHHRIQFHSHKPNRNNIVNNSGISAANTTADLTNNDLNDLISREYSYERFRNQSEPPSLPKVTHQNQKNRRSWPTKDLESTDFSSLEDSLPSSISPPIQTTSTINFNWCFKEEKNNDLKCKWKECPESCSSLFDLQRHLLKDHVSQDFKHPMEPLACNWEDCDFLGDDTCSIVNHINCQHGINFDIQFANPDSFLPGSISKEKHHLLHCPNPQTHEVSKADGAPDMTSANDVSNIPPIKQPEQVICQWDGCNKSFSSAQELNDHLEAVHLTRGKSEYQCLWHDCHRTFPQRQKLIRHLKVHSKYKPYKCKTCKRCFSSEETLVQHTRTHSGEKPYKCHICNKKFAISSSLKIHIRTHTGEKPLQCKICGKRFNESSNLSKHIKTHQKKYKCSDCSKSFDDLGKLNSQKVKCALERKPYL
Method: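 Universal 'all 10-mer' protein binding microarrays (Agilent AMADID 015681) probed with GST-tagged S. cerevisiae TFs (full-length or DBD) made by in vitro transcription/translation (PURExpress), about 100-200 nM. Bound TF was detected with fluorescent anti-GST. Each ungapped 8-mer (which stands for itself and its reverse complement) is scored by the PBM enrichment score (E-score), a modified Wilcoxon-Mann-Whitney statistic from -0.5 to +0.5, computed with the Universal PBM Analysis Suite. Scale: above 0.35 generally sequence-specific binding.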

Sequence	PBM E-score
TAGAGTCA	-0.166
CACAACCC	0.414
ATTATACA	0.0605
AATGAAGT	0.0905
ATCTAGGA	-0.0827
AACAGGGC	-0.0745
TCCAAGAA	-0.0864
GAGGTTCC	0.223
GTCCCTAA	0.109
TAGGGTCA	0.408
AGCGACCG	-0.13
CTAGGTTC	0.0156
AAGGGGGT	-0.271
ACCCTCGT	0.358
CGGTTAAA	0.328
CTACCCGA	0.25
AGTGGTTG	0.312
CGGGTAAA	0.144
TGCTCGAA	-0.0246
CCCTACAC	0.0286
AGATGCGG	0.0772
AGTACTTC	0.148
ACGTCTGC	-0.272
AATCCCGA	0.0192
ACGTAGGA	-0.12

Sequence	PBM E-score
GTCGCGAC	0.357
AACCGGTT	0.348
AGGGTCGG	0.126
AGGGTAGC	0.313
ACAATACC	0.252
AGTTAAAC	0.0887
CCCTAGGA	0.0656
ATATGATA	0.348
CGTACAGA	-0.231
AAAGGGCA	-0.0435
CATATATA	0.13
GGTAGACA	-0.0227
CGGTACCC	0.414
GCGTCGCC	-0.162
TACACAGA	0.0113
GACCTATA	0.295
CCAGGGGA	-0.0512
CAGGTAAA	0.133
AACCCTAC	0.357
CCTTATAG	0.262
AATGACGT	-0.0682
GACAAAGC	-0.143
CCAACCCC	0.224
AACCCTCG	0.292
GAGGGTCC	0.134

Sequence	PBM E-score
ATTCGACC	0.0544
GACAACCA	0.252
ACCCTCCC	0.339
GGGTCACA	0.398
AGCGATGG	-0.195
TCCCTTCA	-0.0499
ATACCCAA	0.247
GCAGGTAA	0.173
AACCCCTC	0.353
AACCCATA	0.391
ACGTCGCA	-0.0322
TACCCCGA	0.34
AAAGCAGG	-0.075
CCCTTGAC	0.193
CAAGGGTG	0.262
ACTGGCTA	-0.0583
AACCCGGA	0.332
GTACCGCA	0.383
ATGAGAGA	-0.0163
AACCGCGA	0.367
ACCTTAGG	0.216
GAAGGTAC	0.178
GAAACATA	0.318
CAGGCGAC	-0.117
CCCACTTA	-0.0455

Sequence	PBM E-score
ATAACATA	0.146
GCTGTTAC	-0.104
AACCACAA	0.34
ATTAGAAA	0.0663
GTGAGTGA	-0.147
CAAGTGCG	-0.0607
GGCGTACC	0.0458
TAACCGCA	0.426
GTGCCCTA	-0.314
AGGAACCA	0.0162
CGAGGTTA	0.455
CCACAACC	0.411
ACGGGTCG	0.116
AAAGGTAT	0.293
ACCTTGAG	0.354
AACCCTAT	0.441
CCTCTTCC	-0.127
GGTCATAA	0.379
ACCTACTA	0.113
CACTACCG	0.129
AGCCGCTC	-0.0957
CGATAGAG	-0.236
AATGGTTC	0.246
TCCCTACA	-0.0805
ATGGTCAA	0.245

Sequence	PBM E-score
CTTGGTTC	0.232
ACAACCTG	0.23
CGGGCGAG	-0.0126
ACCCCCTA	-0.354
TATTAGGA	0.0916
AATGGGCG	-0.204
AGGGGCTG	-0.0614
AGGTACTC	0.261
TAAACCTA	0.137
AATACCCG	0.177
GAATGACC	0.338
TAGTACCA	0.163
GCCCCACC	0.283
CTGAGCCC	-0.179
AAGGGGTG	0.167
CCAATTAC	0.103
GAAACATC	-0.0445
CCGTACCC	0.275
GGAAGGCA	-0.191
ACGCGAAG	0.0536
CCAAAACC	0.331
TATCGACA	0.0537
AATAACAA	0.0521
CAGCCCAG	-0.177
AGGGTTTG	0.292

Sequence	PBM E-score
CGTGAGGA	-0.201
GCCAGGGC	-0.128
CCAACCCG	0.148
ACGTAAGG	-0.112
GCTGGTCA	0.0223
ATGTTATA	-0.0204
CCTCTGAA	-0.072
ATCCTTGG	-0.139
GAAATCGA	-0.0672
GGCCAGCC	-0.142
GGCCCTGA	-0.137
GCTCTTGA	-0.213
GGTTTACA	0.17
CTGGGTTC	0.0979
AACCTCCA	0.0742
GAGGGTGC	0.138
CATGAAAC	0.0838
GCGTGACA	-0.136
AAGTAACG	0.052
CCCCTTGC	-0.0145
CACCCTAA	0.369
GGGGTATA	0.182
AAAGTGGA	-0.0378
AGTACCCA	0.289
AGGTTATA	0.469

Sequence	PBM E-score
ATTTAGCA	0.0848
TGCATCAA	0.122
ACACTTGG	0.0219
GGTGACCA	0.283
GCAGGGTA	0.373
AGCAAGCA	-0.167
AATTCCGT	-0.0101
CGATAACG	-0.174
AAATATAT	0.224
GCCCTAAC	0.111
GGTTATCA	0.445
AAACCTGT	0.0581
ACGGTACC	0.399
CAACCCTC	0.258
GCTGGGGA	-0.0703
ATAGGTAC	0.36
TGTGAGAA	-0.0687
GCCTCAAA	0.00889
ACACCCTG	0.21
ATGAGCGC	-0.0149
ACCTATAC	0.249
GAGGGTAA	0.264
GGGTTGTA	0.35
GCGTAACC	0.446
ACCCACCT	0.213

Sequence	PBM E-score
CCTCTAAG	0.139
CCCAATTC	0.157
ATTGTGGC	0.0557
ACCTGAGT	0.0343
GGGGGGTA	-0.0438
AAAAAGGG	0.243
GACAGCGA	-0.275
ACGTCACC	0.0378
AGGTTGCC	0.088
GAAGTGGC	-0.106
CCCTAGAA	0.177
CGCTGCGC	-0.373
CGAGGGTA	0.371
ACGTGAGC	-0.116
GCCAGACA	0.0344
ACCAGCAA	0.26
AGACAACC	0.31
TACCTCTA	0.347
ACTAGATA	0.115
GGCAGACC	-0.192
TCCACGAA	0.111
AGATACCC	0.325
AACCCTGT	0.419
AGGGTTAG	0.431
CGTAGTTC	-0.125

Sequence	PBM E-score
GGGGTTTA	0.126
ATTAACCC	0.334
TTAGAGAA	-0.0471
GGGTACCA	0.4
CTCCAGAC	-0.165
CGGTTACC	0.444
TCTCGCCA	-0.206
CAAGTGAG	-0.196
ACAGGTTG	0.147
CCAAAAAG	0.248
CGGTAGTA	0.107
AAGTAACT	-0.0363
AAGGTTTC	0.206
AAACTTGG	0.124
GGATAACC	0.436
GCCAGGGA	-0.174
ACCCCCGG	-0.0785
GCAACCCA	0.294
CCCCCAAA	-0.22
GACCCGAA	0.175
GATGACCC	0.403
ATCTATCG	-0.167
AACCTACA	0.264
AACTACCA	0.179
CGGGTCGC	0.0356

Sequence	PBM E-score
AACCTCGC	0.295
CTACCTAG	0.104
ATGGTATC	0.183
AAGTTCAC	-0.108
CATAACCA	0.462
CACAGTTC	-0.0558
CGGGTTAG	0.0706
GTCGATGA	-0.149
CGTTAGAG	-0.109
GTTACCAA	0.362
GTGGTAAC	0.36
AACTGTTC	-0.0321
TGGATTAA	0.0758
CCCTGCGA	0.0758
CGGTTACG	0.401
ACCCCTAC	0.293
CGTGAAGC	-0.326
ATGGTTAC	0.471
ACCGTAAT	0.0558
ACCCGTAA	0.333
AAGGTAGA	0.106
AAGGTTTG	0.176
AATCCAAC	-0.0925
AGGTTACA	0.453
AACCCAAT	0.187

Sequence	PBM E-score
CCCCTGTA	0.02
GCAACCTA	0.106
CTACCAAG	0.0784
CACCTTAC	0.148
GCGGGCGA	-0.105
AGTGGTTA	0.434
AAGGTCAG	0.32
ATCCTCCG	-0.238
CGGAACCC	0.326
CATGCGAC	0.014
ATGGGTTC	0.116
TAAGGTAA	0.271
ACAACCGT	0.0867
CCCCCTGA	-0.209
CAAATAAC	0.322
ACATTCAG	-0.0921
GCTCGAGC	-0.169
GAAGGGTC	0.211
CAATAACA	0.0373
ATTATTTA	0.234
GATAAACC	0.21
GAGTACAC	-0.0741
AAACCTCA	0.232
TGACCAAA	0.28
AACGCTGG	-0.174

Sequence	PBM E-score
ACCCACAA	0.353
GCCGCATA	0.102
ATTTGCCG	-0.168
CACCACAA	0.147
ATGGGTTG	0.234
CCCCATTC	-0.0769
CAACCGCA	0.106
CCACCTTA	0.342
AGTTATGC	0.0469
AAGGTTAC	0.475
GAGTCAGA	-0.157
AGCGGTTG	0.216
CGTTATAC	-0.00572
CCGCCCGG	0.0274
AGAGTAAG	0.0042
GCATCTTA	-0.0867
GTAATGCA	-0.157
AACAACCC	0.408
AACCTTTA	0.398
CATAGATC	-0.0935
CACCTTAA	0.207
CCCCTAGG	0.16
CCCCCGAA	-0.164
CTCGTCAC	0.099
CCCCCCAA	-0.371

Sequence	PBM E-score
AAGACCAC	0.0451
CGTGACCC	0.418
GAACAAGC	-0.175
AGTTACCA	0.263
AACCCAAC	0.282
GACCCAAA	0.299
GAGGTAAA	0.199
ACCAAATC	0.0501
TCCCTAAA	-0.0128
CCCCTCGG	0.34
CAGCATGG	-0.00544
ACGTGTAT	-0.152
AGATATCT	0.0317
CGAGGTCC	0.0996
AGCAGGGG	-0.0612
ATAACCCG	0.442
CCCCGTAA	0.16
TAACCTTA	0.39
GTACCTTA	0.265
CCTTAAAC	0.143
AACAACCT	0.273
CCAACAGG	0.0645
ACCCTACT	0.329
AGGTACGA	-0.0106
AAAACCGA	0.0886

Sequence	PBM E-score
GTGGGTTA	0.404
ACCCTCCT	0.189
GACTAGAC	-0.101
GATGACCA	0.129
AACAGGGT	0.348
GCATTAGC	-0.151
ATGACCTC	0.442
GCCCTTAA	0.112
ATGGGTCG	0.0454
TCTTGGAA	0.089
CCCATAAC	0.355
CGGTCCCA	-0.0137
GTACTGTA	0.0704
AAACTTCA	0.00932
TATCCGGA	0.0937
CGAGGTGA	0.239
GGTTAAAA	0.385
CCTATAGC	-0.0148
CAAAACCA	0.311

— the supplement of paper PMC3334620
